According to the antibiotic and cytotoxicity screens of Wong et al. (2023):
Screen size: about 39,000 compounds; about 3,300 (8.5%) were called active. The full list was thinned out, with actives kept by preference.

Each compound was assayed on HepG2 (assay: cytotoxicity call (relative viability < 0.9)). Conditions: 10 µM.

Row | SMILES | cytotoxicity call
1 | CN(C)CCCCCCNC(=O)[C@@H]1C[C@@H]2C(=O)N[C@@H](CCCC[N+](C)(C)C)C(=O)N2[C@@H]1c1cccc(OCCO)c1 | inactive
2 | COc1ccc(S(=O)(=O)N(C)C[C@@H]2Oc3ccc(NC(=O)Nc4cccc5c4CCCC5)cc3CC(=O)N([C@@H](C)CO)C[C@@H]2C)cc1Cl | inactive
3 | COc1ccc(NC(=O)Nc2ccc3c(c2)C(=O)N([C@H](C)CO)C[C@H](C)[C@H](CN(C)Cc2ccc(-c4ccccc4)cc2)O3)cc1 | active
4 | COc1ccc(S(=O)(=O)N(C)C[C@H]2OCCCC[C@@H](C)Oc3ccc(NC(=O)NC4CCCCC4)cc3C(=O)N([C@@H](C)CO)C[C@@H]2C)cc1 | active
5 | CCOC(=O)C1=C(COCCN)NC(C)=C(C(=O)OC)C1c1ccccc1Cl.O=S(=O)(O)c1ccccc1 (stereo not drawn) | active
6 | CO[C@H]1O[C@H](CO)[C@@H](OC(=O)Nc2ccccc2)[C@@H]2OC(=O)[C@H](Cc3cccc(Br)c3)C/C=C/C[C@@H](Cc3cccc(Br)c3)C(=O)O[C@@H]12 | inactive
7 | C[C@@H]1CN([C@H](C)CO)C(=O)Cc2cc(NC(=O)Nc3cccc4ccccc34)ccc2O[C@@H]1CN(C)Cc1ccc(C(F)(F)F)cc1 | active
8 | O=C(C[C@H]1C[C@H]2c3cc(NS(=O)(=O)c4ccc(F)cc4)ccc3O[C@H]2[C@H](CO)O1)NCc1ccc(Oc2ccccc2)cc1 | active
9 | CC1=C(C)C(=O)C(C(CCCCCC(=O)O)c2ccccc2)=C(C)C1=O (stereo not drawn) | inactive
10 | C[C@@H]1CN([C@H](C)CO)C(=O)c2cc(NC(=O)c3ccccc3)ccc2O[C@@H](C)CCCCO[C@@H]1CN(C)Cc1ccc2c(c1)OCO2 | active
11 | C[C@@H]1CN([C@@H](C)CO)C(=O)CCCn2nncc2CO[C@H]1CN(C)C(=O)Nc1ccc(N2CCN(C)CC2)cc1 | inactive
12 | C[C@H]1CCCCO[C@H](CN(C)Cc2ccncc2)[C@@H](C)CN([C@@H](C)CO)C(=O)c2cc(NC(=O)NC3CCCCC3)ccc2O1 | inactive
13 | O=C(C[C@@H]1C[C@H]2c3cc(NS(=O)(=O)c4ccc(F)cc4)ccc3O[C@H]2[C@@H](CO)O1)NCc1ccccc1F | inactive
14 | COc1cc(N2CCC(N(C)C)CC2)ccc1Nc1ncc(Cl)c(Nc2ccccc2P(C)(C)=O)n1 | active
15 | C[C@@H]1CN([C@H](C)CO)C(=O)c2cc(C#Cc3cccc(F)c3)cnc2O[C@@H]1CN(C)Cc1ccccn1 | inactive
16 | N=c1cc(N2CCCCC2)nc(N)n1OS(=O)(=O)O | inactive
17 | COc1ccc(S(=O)(=O)N2C[C@H](O)COC[C@@H]3O[C@@H](CC(=O)N[C@@H]4CCN(Cc5ccccc5)C4)CC[C@H]32)cc1 | inactive
18 | C#Cc1cnc(OC)cn1 | inactive
19 | CC1CC(OC(=O)C(O)c2ccccc2)CC(C)(C)C1 (stereo not drawn) | inactive

Row | SMILES | cytotoxicity call
20 | C[C@@H]1CN([C@H](C)CO)C(=O)CCCn2nncc2CO[C@@H]1CN(C)C(=O)Nc1ccc2c(c1)OCCO2 | inactive
21 | COc1cccc([C@@H](NC(=O)C2CCN(Cc3ccc(Oc4ccccc4)cc3)CC2)c2ccccn2)c1 | inactive
22 | CC(C)NC(=O)Nc1ccc2c(c1)CC(=O)N([C@@H](C)CO)C[C@@H](C)[C@H](CN(C)C(=O)Nc1ccc3c(c1)OCO3)O2 | inactive
23 | COc1ccc(NC(=O)N(C)C[C@@H]2Oc3c(NC(=O)Nc4cccc5ccccc45)cccc3C(=O)N([C@H](C)CO)C[C@@H]2C)cc1 | inactive
24 | CO[C@@H]1CN(C)C(=O)c2cc(NS(=O)(=O)CC(F)(F)F)ccc2OC[C@H](C)N(Cc2cccnc2)C[C@@H]1C | inactive
25 | C[C@@H]1CN([C@H](C)CO)C(=O)Cc2cc(NC(=O)CCCCCC(=O)Nc3ccccc3N)ccc2O[C@H]1CN(C)C(=O)Nc1ccccc1 | inactive
26 | C[C@@H]1CN([C@@H](C)CO)C(=O)c2cc(NC(=O)Nc3cccc4ccccc34)ccc2O[C@@H](C)CCCCO[C@H]1CN(C)C(=O)NC1CCCCC1 | inactive
27 | COc1ccc(S(=O)(=O)Nc2ccc3c(c2)C(=O)N([C@@H](C)CO)C[C@H](C)[C@H](CN(C)C(=O)Nc2cccc4ccccc24)OCCCC[C@H](C)O3)cc1 | active
28 | C[C@@H]1CN([C@@H](C)CO)C(=O)c2cc(NC(=O)Nc3ccc4c(c3)OCO4)ccc2O[C@@H](C)CCCCO[C@@H]1CN(C)C(=O)Cc1ccccc1 | inactive
29 | CC(C)C(=O)O | inactive
30 | O=C(CCCCCCC(=O)Nc1ccccc1O)N/N=C/[C@H](O)[C@@H](O)[C@H](O[C@@H]1O[C@H](CO)[C@H](O)[C@H](O)[C@H]1O)[C@H](O)CO | inactive
31 | C[C@@H]1CN([C@@H](C)CO)C(=O)c2cc(NC(=O)NC3CCCCC3)ccc2O[C@@H](C)CCCCO[C@H]1CN(C)C(=O)c1ccccc1 | inactive
32 | COc1ccc(S(=O)(=O)N(C)C[C@H]2OCCCC[C@H](C)Oc3ccc(NS(=O)(=O)c4ccc(Cl)cc4)cc3C(=O)N([C@H](C)CO)C[C@H]2C)cc1 | active
33 | C[C@H]1CNC(=O)[C@@H](CC(=O)N(CCOC(=O)NCCCCCC(=O)NO)Cc2ccccc2)C/C=C/CC[C@H](NC(=O)OC(C)(C)C)C(=O)O1 | inactive
34 | C[C@H]1CCCCO[C@@H](CN(C)C(=O)Nc2ccc(C(F)(F)F)cc2)[C@@H](C)CN([C@@H](C)CO)C(=O)c2cc(NC(=O)Nc3ccc(F)cc3)ccc2O1 | inactive
35 | CO[C@@H](C(=O)N(C)C[C@@H]1OCc2ccccc2-c2c(n(C)c3ccccc23)C(=O)N([C@@H](C)CO)C[C@H]1C)c1ccccc1 | inactive
36 | CC(C=CC1(O)C(C)=CC(=O)CC1(C)C)=CC(=O)O (mixture of isomers) [ABSCISIC ACID (cis,trans; +/-) ] | inactive
37 | C[C@@H]1CN([C@H](C)CO)C(=O)c2cc(NS(=O)(=O)c3ccccc3)ccc2O[C@H]1CN(C)S(C)(=O)=O | active
38 | Cc1ccc(S(=O)(=O)Nc2ccc3c(c2)C(=O)N([C@H](C)CO)C[C@@H](C)[C@H](CN(C)Cc2ccc(-c4ccccc4)cc2)O3)cc1 | inactive
